Consider 40 compounds from PubChem BioAssay (NCI).

This is part of a sample that, as a whole, favours compounds with a hit. Of some 83,000 tested, about 20% had one in any assay.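 Cells were grown in 96-well plates and exposed to the test compound at a single concentration for 48 hours; results are reported as percent growth, with values below 10 considered active.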 The source made the active and inactive calls.

This test concerns CAKI-1 renal. Kind of test: NCI-60 one-dose screen, 48 h (100 = growth as untreated, 0 = no growth, -100 = all killed). Particulars: 10 µM. On the procedure: Growth inhibition of the CAKI-1 human tumor cell line is measured as a screen for anti-cancer activity. Cells are grown in 96 well plates and exposed to the test compound for 48 hours. Compounds are tested at a single concentration, which is 10^-5 M for most compounds. The reported endpoint is percent growth (GI% or GIPRCNT), where numbers from 0 - 100% represent growth inhibition, and numbers from -100% - 0 represent cell death. For example, a value of 40 represents 60% growth inhibition. A value of 0 means no net growth occurred over the course of the experiment. A value of -40 indicates 40% of cells at the beginning of the experiment died by the end of the experiment. A value of -100 means all cells are dead at the end of the experiment.
NCI-60 Human Tumor Cell Lines Screen was performed using the standard one-dose NCI protocol, which is described in more detail at https://dtp.cancer.gov/discovery_development/nci-60/default.htm.
Compounds with GIPRCNT values below 10 were considered active. Activity score was based on GIPRCNT using the following formula: […]
Score is 0 for GIPRCNT values of 100 or above, 50 for GIPRCNT values of 0, and 100 for GIPRCNT values of -100.
Turning to `CC[C@]12C=CCN3CC[C@@]4(c5ccc(OC)cc5N(C)[C@H]4[C@@](O)(C(=O)OC)[C@@H]1OC(=O)CCCC[P+](c1ccc(OC)cc1)(c1ccc(OC)cc1)c1ccc(OC)cc1)[C@@H]32`, the growth was -78.5% (active).

Consider `O=C(/C=C/c1ccco1)c1nc2ccccc2n1Cc1ccc(Br)cc1`, for which the growth was 47.5% (inactive).

On to `O=C(/C=C/c1ccc(F)cc1)c1nc2ccccc2n1Cc1ccc(Br)cc1`, for which the growth is -23% (active).

Regarding `COc1cc(OC)c(S(=O)(=O)N(CCCl)CCCl)cc1C(=O)/C=C/c1cc(OC)c(OC)c(OC)c1`, the growth was -5.59% (active).

With `C[C@H]1[C@@H](Oc2ccc(-c3cn(-c4ccnc5cc(Cl)ccc45)nn3)cc2)O[C@@H]2OC3(C)CC[C@H]4[C@H](C)CC[C@@H]1[C@@]24OO3`, the growth is 25.6% (inactive).

As to `COC(=O)c1ccc(-n2cc(CCCN(CCNc3ccnc4cc(Cl)ccc34)C(=O)CCC(=O)O[C@@H]3O[C@@H]4OC5(C)CC[C@H]6[C@H](C)CC[C@@H]([C@H]3C)[C@@]46OO5)nn2)cc1`, the growth is 44.5% (inactive).

`C#CC[Se]C(=O)c1ccc(C(=O)[Se]CC#C)s1`: the growth was 106% (inactive).

For the compound `O=C(/C=C/c1ccc(Cl)cc1)c1nc2ccccc2n1Cc1ccc(Br)cc1`, the growth was 57.4% (inactive).

As to `O=C(/C=C/c1ccc(Br)cc1)c1nc2ccccc2n1Cc1ccc(Br)cc1`, the growth was 16% (inactive).

On to `COC(=O)C[C@](O)(CCCC(C)C)C(=O)O[C@H]1C(OC)=C[C@@]23CCCN2CCc2cc4c(cc2[C@@H]13)OCO4`, for which the growth was -3.49% (active).

As for `C[C@H]1[C@@H](CC(=O)N[C@@H](Cc2coc3ccccc23)B(O)O)O[C@@H]2OC3(C)CC[C@H]4[C@H](C)CC[C@@H]1[C@@]24OO3`, the growth is 25.2% (inactive).

In the case of `COCCOCCOCCOc1ccc(-n2cc(CCCN(CCNc3ccnc4cc(Cl)ccc34)C(=O)CCC(=O)O[C@@H]3O[C@@H]4OC5(C)CC[C@H]6[C@H](C)CC[C@@H]([C@H]3C)[C@@]46OO5)nn2)cc1`, the growth was 39.7% (inactive).

As to `O=C(NC([Se])=NC1CCCCC1)c1ccc2c(c1)OCO2`, the growth is 39.6% (inactive).

In the case of `O=C(/C=C/c1ccccc1)c1nc2ccccc2n1Cc1ccc(F)cc1`, the growth was 31.2% (inactive).

As to `CC(=O)Oc1ccccc1C(=O)[Se]C(=NC(C)C)NC(C)C`, the growth is -98.5% (active).

Turning to `CCOC(=O)C1=C(Nc2ccccc2)C(=O)OC12C(=O)Nc1ccccc12` (stereo not given), the growth was 82.6% (inactive).

In the case of `Cc1c2oc3c(C)ccc(C(=O)N[C@@H]4C(=O)N[C@H](C(C)C)C(=O)N5CCC[C@H]5C(=O)N(C)CC(=O)N(C)[C@@H](C(C)C)C(=O)OC4C)c3nc-2c(C(=O)N[C@@H]2C(=O)N[C@H](C(C)C)C(=O)N3CC(=O)C[C@H]3C(=O)N(C)CC(=O)N(C)[C@@H](C(C)C)C(=O)OC2C)c(N)c1=O` (stereo not given in full), the growth is 8.23% (active).

Take `C[C@H]1[C@H](OC(=O)CCC(=O)N(CCCc2cn(-c3ccc([N+](=O)[O-])cc3)nn2)CCNc2ccnc3cc(Cl)ccc23)O[C@@H]2OC3(C)CC[C@H]4[C@H](C)CC[C@@H]1[C@@]24OO3`: the growth is 37.4% (inactive).

Take `C#CC[Se]C(=O)c1ccc2n[se]nc2c1`: the growth is 71.3% (inactive).

Turning to `O=C([Se]C1C=CCCC1)c1ccc(C(=O)[Se]C2C=CCCC2)s1` (stereo not given), the growth is -61.6% (active).

`COc1cc2cc(C(=O)N3C[C@@H](CCl)c4c3cc(OC(=O)N3CCN(C)[C@@H]5CSSC[C@@H]53)c3ccccc43)[nH]c2c(OC)c1OC`: the growth is -0.707% (active).

On to `CC1=C(COCCOC(=O)c2ccc(S(=O)(=O)F)cc2)C2=C(C)C3(CC3)[C@@](C)(O)C(=O)C2=C1`, for which the growth is -1.85% (active).

On to `COc1cc(OC)c(S(=O)(=O)N(CCCl)CCCl)cc1C(=O)/C=C/c1ccc(C)cc1`, for which the growth is 65.3% (inactive).

With `CC12OOC(C)(OO1)C2CCC(=O)NCCCNc1ccnc2cc(Cl)ccc12` (stereo not given), the growth is -93.3% (active).

Consider `CC[C@]12C=CCN3CC[C@@]4(c5ccc(OC)cc5N(C)[C@H]4[C@@](O)(C(=O)OC)[C@@H]1OC(=O)CCCC[P+](C1CCCCC1)(C1CCCCC1)C1CCCCC1)[C@@H]32`, for which the growth is -24.1% (active).

As for `COc1ccc2cc([C@H](C)C(=O)[Se]CCC#N)ccc2c1`, the growth is -94% (active).

Turning to `COc1cc2cc(C(=O)N3C[C@@H](CCl)c4c3cc(OC(=O)N3CCN(C)[C@@H]5CSSC[C@H]53)c3ccccc43)[nH]c2c(OC)c1OC`, the growth is -9.91% (active).

`CCC[Se]C(=O)c1ccc(C(=O)[Se]CCC)s1`: the growth was -78.1% (active).

On to `COC(=O)C[C@](O)(CCC(C)C)C(=O)O[C@H]1C(OC)=C[C@@]23CCCN2CCc2cc4c(cc2[C@@H]13)OCO4`, for which the growth was -28.4% (active).

As for `COc1cc2cc(C(=O)N3C[C@@H](CCl)c4c3cc(OC(=O)N3CCN(C(=O)CCC(=O)N5CCN(C)CC5)[C@@H]5CSSC[C@@H]53)c3ccccc43)[nH]c2c(OC)c1OC`, the growth is 13.9% (inactive).

`O=C(/C=C/c1ccc(Cl)cc1)c1nc2ccccc2n1Cc1ccc(F)cc1`: the growth was 41.8% (inactive).

Turning to `CC[C@@]12CC(C(=O)OC)=C3Nc4cc5c(cc4[C@@]34CCN(C[C@H]3O[C@H]31)[C@@H]24)[C@@H]1[C@H](O5)[C@@H](O)[C@@]2(CC)CC(C(=O)OC)=C3Nc4cc(OC)ccc4[C@@]34CCN1[C@@H]24`, the growth is 12.9% (inactive).

Turning to `CCOP(=O)(CC(F)(F)C(F)(F)F)OCC`, the growth is 2.63% (active).

On to `C=CC[Se]C(=O)c1cncc(C(=O)[Se]CC=C)c1`, for which the growth was -8.92% (active).

Regarding `O=C(/C=C/c1ccccc1)c1nc2ccccc2n1Cc1ccc(Br)cc1`, the growth was -19.2% (active).

For the compound `CC[C@]12C=CCN3CC[C@@]4(c5ccc(OC)cc5N(C)[C@H]4[C@@](O)(C(=O)OC)[C@@H]1OC(=O)CCC[P+](C1CCCCC1)(C1CCCCC1)C1CCCCC1)[C@@H]32`, the growth was -8.49% (active).

Take `CC1=C2C(=C[C@@](C)(COP(=O)(Oc3ccccc3)Oc3ccccc3)[C@@H]2O)C(=O)[C@@](C)(O)C12CC2`: the growth was -19.5% (active).

On to `O=C(/C=C/c1ccccc1Cl)c1nc2ccccc2n1Cc1ccc(F)cc1`, for which the growth was -40.5% (active).

Take `CC(C)N=C([Se])NC(=O)c1cccs1`: the growth is 31.1% (inactive).

As for `CC(=O)Oc1ccccc1C(=O)NC([Se])=NC1CCCCC1`, the growth was -75.4% (active).
